# From the supplement of paper PMC3334620
# In all, about 33,000 sequences were measured (“E-score (-0.5 to 0.5)”: median about -0.012, highest 2% from about 0.29 on). The full list was thinned out, with the highest values kept by preference.
# Molecular target: T1, Ybr033w (UniProt P38073)
# T1 sequence: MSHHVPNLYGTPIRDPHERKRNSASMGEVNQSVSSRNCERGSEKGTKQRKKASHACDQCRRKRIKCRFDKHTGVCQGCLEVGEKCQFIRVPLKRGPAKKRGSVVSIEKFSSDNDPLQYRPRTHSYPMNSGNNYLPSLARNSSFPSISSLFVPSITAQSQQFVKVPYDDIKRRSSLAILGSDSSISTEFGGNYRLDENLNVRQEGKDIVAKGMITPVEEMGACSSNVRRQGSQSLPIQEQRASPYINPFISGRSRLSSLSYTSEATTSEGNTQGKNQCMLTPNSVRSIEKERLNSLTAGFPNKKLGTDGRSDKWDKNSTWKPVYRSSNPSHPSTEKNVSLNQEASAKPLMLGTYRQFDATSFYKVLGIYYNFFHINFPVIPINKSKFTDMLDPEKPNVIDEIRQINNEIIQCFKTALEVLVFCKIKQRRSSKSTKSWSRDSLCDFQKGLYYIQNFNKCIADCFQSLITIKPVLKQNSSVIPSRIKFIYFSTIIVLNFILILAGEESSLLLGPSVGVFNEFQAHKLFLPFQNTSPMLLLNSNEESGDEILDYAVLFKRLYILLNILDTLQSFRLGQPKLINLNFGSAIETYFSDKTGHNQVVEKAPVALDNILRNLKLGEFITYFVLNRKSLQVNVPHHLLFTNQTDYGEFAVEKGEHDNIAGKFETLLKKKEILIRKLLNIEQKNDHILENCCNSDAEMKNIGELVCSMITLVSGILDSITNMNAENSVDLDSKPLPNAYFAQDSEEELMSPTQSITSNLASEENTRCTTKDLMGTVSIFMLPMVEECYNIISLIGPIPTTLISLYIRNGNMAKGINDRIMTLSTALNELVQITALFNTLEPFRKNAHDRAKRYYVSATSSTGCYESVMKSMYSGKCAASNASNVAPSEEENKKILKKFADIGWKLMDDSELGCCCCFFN
# Experiment: PBM E-score (8-mer binding enrichment) (E-score (-0.5 to 0.5)); higher = stronger / more preferred TF binding
# Conditions: protein concentration: 200 nM; construct: GST-full length
# Outline: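 Universal all-10-mer Agilent arrays, fresh or stripped once, were converted to double-stranded form by primer extension. GST-tagged yeast transcription factors from PURExpress in vitro transcription/translation, full-length or DNA-binding domain only, were applied at about 100-200 nM and detected with fluorescent anti-GST. After masliner normalisation, the Universal PBM Analysis Suite scored each ungapped eight-base word together with its reverse complement by E-score.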
row,Sequence,PBM E-score
1,AAATATTG,0.274
2,CCACAGGC,-0.336
3,GTGATCAC,-0.181
4,AATATCAA,0.233
5,ATCATGAC,0.0647
6,TCATATAA,0.179
7,GCGGAATA,0.293
8,AGAAATAC,0.104
9,CTGCACAG,-0.0409
10,AGGATAAC,-0.109
11,ATTGGTGC,0.0298
12,GAGTCGAA,0.173
13,AATGTAAT,0.272
14,ACTCCTCC,-0.182
15,CCGCCTGA,-0.172
16,AAGGGAGA,-0.166
17,AGCATTCC,-0.043
18,ACCAAAAA,0.332
19,AGAACTAG,-0.084
20,CACTTGCA,-0.0412
21,ATTCTCCC,0.14
22,GACGTCAA,-0.013
23,AAATTCCG,0.309
24,CACCGTGG,-0.311
25,AAGCAAAA,0.13

row,Sequence,PBM E-score
1,AATATTAG,0.228
2,GTATAATA,0.207
3,CGTTAATA,0.166
4,CAATAACA,0.066
5,AATTTTTC,0.31
6,AGCTTAGA,-0.0294
7,AATTGATA,0.255
8,ACGACGTA,0.0878
9,ATCCGGAC,-0.0654
10,AATGATGT,0.17
11,AGCCCAGC,-0.2
12,ACGGGAAT,0.0676
13,CTGGCTTC,-0.174
14,GATTCCGA,0.129
15,CCAAAACA,-0.026
16,AAATATGC,0.237
17,CAATTTTA,0.217
18,AGTTAGAA,0.0705
19,GACATTAA,0.166
20,AAATTAAA,0.339
21,AGACTGTA,-0.175
22,TAATTTAA,0.343
23,CTTTAGTA,0.0159
24,TGTAATAA,0.297
25,AAAATCTG,0.235

row,Sequence,PBM E-score
1,GACGAGTA,0.0188
2,ATTCATCC,0.349
3,ACTAGATA,0.304
4,ATACCATA,0.297
5,CAATGATC,0.0568
6,GCAAATTA,0.106
7,CAGAGTGC,-0.126
8,CATAACGG,0.0155
9,CGAGACCC,-0.167
10,AGGAAAAC,0.12
11,TCTTATAA,0.0725
12,CGGGATTC,-0.0497
13,CTGATAGC,-0.0429
14,AATAATTA,0.372
15,CAAAATAC,0.217
16,AATTTCTA,0.209
17,AAATAGTG,0.292
18,AATGGTCA,0.205
19,TACATTAA,0.345
20,ACGACTCC,0.0443
21,AAAATTAT,0.358
22,CTATATAA,0.152
23,GACTAATC,0.0103
24,GGTTGCAC,-0.131
25,CAAATCCA,0.0838

row,Sequence,PBM E-score
1,ATCTAGAA,0.214
2,ACCAAAAT,0.111
3,TAAAGGAA,0.162
4,CAGTCTAG,-0.137
5,ATGGAAAG,0.122
6,GGGGCCAA,-0.123
7,TATACAAA,0.356
8,GATCAATA,0.329
9,CATTAATC,0.252
10,ATGGCAAG,-0.0226
11,ATGGAACA,0.182
12,TCCCTACA,-0.0308
13,CTAGACAA,-0.0833
14,ATTGAAAG,0.111
15,CATATAAG,0.114
16,ATACTGAG,0.267
17,AGTAGTTG,0.176
18,GATTTCCC,0.0546
19,GATATTTA,0.338
20,AATACATG,0.222
21,ACAATTCG,0.0965
22,ACAAGAAA,0.206
23,AAATAATC,0.341
24,AAATGATA,0.345
25,AATAGTTG,0.207

row,Sequence,PBM E-score
1,CGATTAAC,0.103
2,ATTAACCA,0.0788
3,GTCTTTGA,-0.0431
4,ATAATATG,0.273
5,ATGGTCTC,-0.0831
6,AGCTGCCA,-0.135
7,ACCAGGTA,-0.225
8,CTTTATTC,0.192
9,CATCCGCA,0.156
10,GAATATTA,0.315
11,AGTTCTTA,0.171
12,ATAAAAGG,-0.0365
13,CCCTTTGC,-0.134
14,TAATTAAA,0.276
15,ACAGGTGA,0.0969
16,AAGCTTAC,0.0655
17,ACATCGGG,-0.0939
18,CCCGCCTC,-0.17
19,TAATTCTA,0.288
20,AAGAAGAA,0.185
21,GCGTTCAC,-0.0913
22,CCCACAAA,0.0286
23,CCTGTAGC,-0.353
24,TAAAATCA,0.274
25,AGTATAAA,0.266

row,Sequence,PBM E-score
1,CAATACTA,0.143
2,GAGTATCA,0.0233
3,GAATTGAC,0.00537
4,ATATATTG,0.14
5,AATATTAA,0.349
6,GCCCTCTA,-0.176
7,AAAACTAT,0.217
8,CAGCGAAC,0.0498
9,TGACCACA,0.0413
10,AAGTTATT,0.3
11,AAACAAAC,0.229
12,TATCCAGA,0.158
13,CATAAAAC,0.0263
14,ATTAACTC,0.291
15,AGTCACCG,-0.104
16,ATTTACCG,0.132
17,CATCGAGC,-0.0235
18,AATTCCGA,0.296
19,TAAATTTA,0.289
20,GGAGCGCC,-0.27
21,ATTTCCTC,0.176
22,CAGGCTGA,-0.237
23,ATAATACG,0.187
24,GTAAACAA,0.298
25,AAATTTAC,0.263

row,Sequence,PBM E-score
1,CCCCAAGA,-0.0572
2,AAATTATA,0.215
3,ATTGATCC,0.466
4,AACCTCGG,0.0447
5,ATAATCTG,0.117
6,GATACTGA,0.0886
7,AGATACCT,-0.0724
8,CGGAGAAG,-0.166
9,CGCCGCAC,-0.233
10,CATTGAAA,0.29
11,TGGGATAA,0.123
12,CCAAAAAA,0.332
13,CAATATTG,0.199
14,GTCAAGAA,0.146
15,AGTCTGTC,-0.0266
16,CGAGAGCA,-0.0204
17,TATATTCA,0.303
18,AGATATAG,0.171
19,AGGTGGAC,-0.104
20,AAAAATTT,0.283
21,GTAAACAC,0.0587
22,AAAATGGG,-0.032
23,TAATAATA,0.33
